CSC inhib – blocks cancer stem cells | cancer stem cell-like cells viability, luminescence | hit rate 1.1% among 300,000 | AID 2717 | inhibition, % at 7.5 µM; in the data active means inhibition above about 75%; inconclusive means no clear call, values can overlap the other calls; tested in HMLE shEcad cells
Beta cell apopt – blocks beta cell apoptosis; INS-1E cytokine-induced death, ATP luminescence, 48 h; percent of positive-control rescue, neutral wells zero; hit rate 0.8% among 300,000; protection from apoptosis, % (no concentration beside the values);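 active means Every replicate reaches about 75%, or at least half do and their mean reaches it too, limit read from the data; inconclusive means At least half of replicates reach the limit but their mean does not; inactive means Under half of replicates reach the limit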;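 further: higher means more ATP so stronger rescue from cytokine killing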
aSyn UTR inh – MLPCN primary screen, SNCA 5' untranslated region; alpha-synuclein 5'UTR reporter, inhibitor activity; inhibition, % (tested at 7.5 µM); hit rate 0.82% among 300,000; in the data active means inhibition above about 60%; inconclusive means no clear call, values can overlap the other calls;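 further: H4 neuroglioblastoma cells stably carrying SNCA 5'UTR luciferase fusion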
Bfl-1 A1 inh – inhibitors of the anti-apoptotic protein A1, read as caspase activation; caspase activation, % (concentration not given with the values); hit rate 0.066% among 330,000; MEF A1-2A-BIM cells, Caspase-Glo 3/7 luminescence, 3 h; percent of clofoctol response, vehicle zero; AID 2462;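 active means over half of replicate activation scores above 10%, or exactly half above 10 with the replicate mean above 10; inconclusive means replicate mean below 10 yet half the replicates above 10; inactive means over half of replicates below 10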
Mdm2 MdmX PPI – disrupts the human Mdm2-MdmX interaction. hit rate 3% among 330,000. SaOS-2 split-luciferase Mdm2/MdmX complementation, luminescence. inhibition, % at 8 µM. O15151+Q00987;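 active means inhibition of at least 50% at 8 µM in the primary screen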
Target sequence (O15151 whole entry, looked up): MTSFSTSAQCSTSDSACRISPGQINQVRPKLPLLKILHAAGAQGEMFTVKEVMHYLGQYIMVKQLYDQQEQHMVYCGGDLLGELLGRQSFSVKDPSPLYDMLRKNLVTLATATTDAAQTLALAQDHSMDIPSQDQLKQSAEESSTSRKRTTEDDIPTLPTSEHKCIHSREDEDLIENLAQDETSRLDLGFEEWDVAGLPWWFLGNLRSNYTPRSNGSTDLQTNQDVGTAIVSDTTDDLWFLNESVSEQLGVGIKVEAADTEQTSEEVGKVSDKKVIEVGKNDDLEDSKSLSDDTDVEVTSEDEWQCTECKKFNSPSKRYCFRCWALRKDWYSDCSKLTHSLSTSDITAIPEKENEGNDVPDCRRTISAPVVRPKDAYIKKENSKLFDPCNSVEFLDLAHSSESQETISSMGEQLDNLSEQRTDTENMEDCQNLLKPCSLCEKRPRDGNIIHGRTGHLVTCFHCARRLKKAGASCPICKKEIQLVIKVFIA
Target sequence (Q00987 whole entry, looked up): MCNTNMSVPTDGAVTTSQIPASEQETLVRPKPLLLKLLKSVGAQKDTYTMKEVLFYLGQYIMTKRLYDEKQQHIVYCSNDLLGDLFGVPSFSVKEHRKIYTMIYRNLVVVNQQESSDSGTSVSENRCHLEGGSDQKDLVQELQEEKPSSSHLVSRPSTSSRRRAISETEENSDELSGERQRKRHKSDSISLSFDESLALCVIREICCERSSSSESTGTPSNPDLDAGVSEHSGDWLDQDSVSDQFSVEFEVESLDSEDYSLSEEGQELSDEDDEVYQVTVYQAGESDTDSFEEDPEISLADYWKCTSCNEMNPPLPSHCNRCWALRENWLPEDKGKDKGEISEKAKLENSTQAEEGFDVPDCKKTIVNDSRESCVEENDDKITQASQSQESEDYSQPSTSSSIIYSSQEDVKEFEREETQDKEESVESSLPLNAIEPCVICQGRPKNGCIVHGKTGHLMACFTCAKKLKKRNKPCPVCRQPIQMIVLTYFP
Mdm2-MdmX conf – confirmation of human Mdm2/MdmX interaction inhibitors; shares compounds with Mdm2 MdmX PPI; Mdm2-MdmX binding, luminescent assay; inhibition, % at 8 µM; hit rate 55% among 10,000; AID 489028; in the data active means inhibition above about 40%
FLuc counter – counter-screen for Mdm2/MdmX inhibitors: full-length luciferase; shares compounds with Mdm2 MdmX PPI; SaOS-2 full-length luciferase counterscreen, luminescence; inhibition, % at 8 µM; hit rate 77% among 6,200;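 active means mean inhibition at 8 µM reaching about 37%, which flags the compound as non-specific, limit read from the data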;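 further: p53-null SaOS-2 cells with luciferase driven by a doxycycline-inducible promoter; compound on cells about two nights before reading with doxycycline added after day one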
Numbers stand for hits; – = inactive; ? = inconclusive; · = no result shown. An excerpt weighted towards active compounds, which were near 4.1% of everything screened.

SMILES | CSC inhib | Beta cell apopt | aSyn UTR inh | Bfl-1 A1 inh | Mdm2 MdmX PPI | Mdm2-MdmX conf | FLuc counter
O=C1CSC(c2ccc(F)c(F)c2)N1c1ccccc1F (stereo not given) | – | – | – | – | – | · | ·
COc1ccc(C(CC(=O)NCc2ccccc2)C(C)C)cc1 (stereo not given) | – | – | · | – | – | · | ·
CC[C@]12c3[nH]c4ccc(OC)cc4c3CCN1C(=O)C(CC(=O)NCc1cccc(C(F)(F)F)c1)C[C@@H]2C(=O)N1CCN(C(=O)c2ccco2)CC1 (stereo not given in full) | · | · | · | · | – | · | ·
Clc1ccc2oc3c(Cl)ncnc3c2c1 | – | – | – | – | 71 | – | ·
COc1c(C(=O)Nc2ccccc2N2CCOCC2)cc2ccccc2c1Br | – | – | – | – | 50 | – | ·
CC(C)OCCCNC(=O)c1c(N)n(/N=C/c2ccccn2)c2nc3ccccc3nc12 | – | – | – | – | 64.4 | 52.0 | 63.2
O=C(O)c1ccc(-c2nc(-c3ccccc3)c(-c3ccccc3)[nH]2)cc1 | – | – | – | – | – | · | ·
O=[N+]([O-])c1c(Nc2cccc(O)c2)cc(Cl)c2nonc12 | – | – | – | – | 100 | 100 | 51
COc1cccc(/C=N/NC(=O)c2cc(-c3cccn3C)n[nH]2)c1O | 87 | – | 95 | – | 53 | 64 | –
Cc1c(C(=O)NC(=S)Nc2ccc(NC(=O)c3cccs3)cc2)oc2ccccc12 | – | – | – | – | 62 | – | ·
O=C1C=C(c2ccc3ncccc3c2)C[C@@H](c2ccc(Cl)cc2)C1 | – | – | · | – | 54 | 46 | 83
CCN(CC)c1nc(Nc2ccccc2)nc(Oc2ccc(=O)n(C)n2)n1 | – | – | – | – | 64 | – | ·
Cc1ccc(C(=O)c2cc([N+](=O)[O-])ccc2N2CCCCC2)c(C)c1 | – | – | 69 | – | 55 | 67 | 125
CSc1cccc(N2CC(C(=O)N3CCN(S(=O)(=O)c4ccccc4Cl)CC3)CC2=O)c1 (stereo not given) | – | – | · | – | – | · | ·
O=C(CS(=O)(=O)c1ccccc1)Nc1ccc(Cl)cn1 | – | – | – | – | – | · | ·
CS(=O)(=O)c1ncc(Cl)c(C(=O)Nc2ccc(N3CCOCC3)cc2)n1 | ? | – | – | – | 88.3 | 53.3 | 40.7
Cc1cccc(C)c1OCC(=O)Nc1cccc(-c2nnc(-c3ccccc3)o2)c1 | · | – | – | – | 61 | – | ·
Cc1ccc(S(=O)(=O)N(C)C[C@@H]2Oc3ccc(NC(=O)Nc4cccc5ccccc45)cc3C(=O)N([C@H](C)CO)C[C@H]2C)cc1 | – | – | · | – | – | · | ·
COc1ccc(-c2noc(COC(=O)c3ccco3)n2)cc1OC | – | – | · | – | – | · | ·
CCOc1ccc(CCNC(=O)c2ccc(S(=O)(=O)N3CCCC3)cc2)cc1OCC | – | – | – | – | – | · | ·
C/C(=N/NC(=O)c1ccc(Cl)s1)c1ccc(NC(=O)COc2ccc(Cl)cc2)cc1 | – | – | – | – | 78 | – | ·
O=[N+]([O-])c1nn(-c2ccc3c(c2)OCCO3)n(O)c1=Nc1ccc(Cl)cc1 | – | – | – | – | 86.0 | 92.0 | 50.8
COc1cc2sc(-c3ccccc3OC)c(-c3ccc(OCCN4CCCCC4)cc3)c2cc1OC | 104 | 124 | · | – | 100 | 43 | 56
COc1ccc(-c2cc(C(=O)NCc3ccco3)c3ccccc3n2)cc1OC | · | · | – | – | – | · | ·
COCCCNC(=O)C[C@H]1C[C@H](C(=O)N(C(C)C)C(C)C)[C@@]2(C)c3[nH]c4cc(-c5ccco5)ccc4c3CCN2C1=O | · | · | · | · | – | · | ·
SMILES | CSC inhib | Beta cell apopt | aSyn UTR inh | Bfl-1 A1 inh | Mdm2 MdmX PPI | Mdm2-MdmX conf | FLuc counter
O=C(CCN1C(=O)/C(=C\c2ccc(F)cc2)SC1=S)Nc1ccc(O)cc1 | – | – | – | – | – | · | ·
O=C(/C=C/c1ccc2ccccc2n1)N1CCN(S(=O)(=O)c2ccc(F)cc2)CC1 | – | – | – | – | 61 | 76 | –
Cc1nc(SCC(=O)Nc2ccccc2Cl)c2c(C)c(C)sc2n1 | · | – | · | – | – | · | ·
C=CC[C@H](CC(=O)N[C@H](CO)Cc1ccccc1)C(=O)N[C@@H](COC(=O)[C@H](CC=C)CC(=O)OC(C)(C)C)Cc1c[nH]c2ccccc12 | · | – | · | – | – | · | ·
Cc1nn(CC(=O)Nc2ccc3c(c2)oc2ccccc23)c(=O)c2ccccc12 | · | – | – | – | 77 | – | ·
NC(=S)N/N=C/c1ccc2cccc(OCc3ccccc3)c2n1 | – | – | – | – | – | · | ·
Cc1sc2nc(SCC(=O)NCc3ccco3)n(CCc3ccccc3)c(=O)c2c1C | – | – | – | – | 63 | – | ·
N/C(=N\OC(=O)c1ccc(Cl)cc1Cl)c1ccc(Cl)cc1 | – | – | – | – | 53 | 50 | 146
Cc1ccc(NC(=O)C2=CC(c3cccs3)=NS(=O)(=O)N2C)cc1 | · | – | – | · | 52.5 | – | ·
COc1cc(NC(=O)c2cc3c(=O)n(C)c4ccccc4c3n2C)cc(OC)c1OC | – | – | – | – | – | · | ·
COc1ccccc1C(=O)Nc1c(C(=O)N(CCN(C)C)Cc2ccco2)oc2ccccc12 | – | – | – | – | 62.3 | – | ·
Cc1cc2c(cc(C(=O)OCC(=O)NCc3cccs3)n2C(C)C)o1 | – | – | – | – | 63 | 50 | 77
O=C(NCCC1=CCCCC1)c1coc(=O)c(Br)c1 | ? | – | – | – | 84 | – | –
O=C(CCl)N1c2ccccc2SCC1c1ccccc1 (stereo not given) | – | – | – | – | 99 | 54 | –
CN(Cc1ccco1)Cc1ccc(O)c2ncccc12 | – | – | · | – | – | · | ·
CC1CCCCN1C(=O)c1ccc(C(=O)c2ccccc2)cc1 (stereo not given) | – | – | · | – | – | · | ·
CCOc1ccccc1N(CC(=O)NC1CCCC1)C(=O)CNC(=O)c1cccs1 | – | – | – | – | – | · | ·
COC(=O)c1c(NC(=O)c2nc3ccccc3s2)sc2c1CC(C)(C)NC2(C)C | – | · | 104 | – | 98 | 64 | 53
CS(=O)(=O)N1CCC(C(=O)Nc2cccc(Cl)c2)CC1 | – | · | – | – | – | · | ·
COc1ccc(-n2nnnc2S(=O)(=O)CC(=O)N2CCCCC2)cc1 | – | – | · | – | 97.2 | 96.5 | –
C[C@@H](NC(=O)c1[nH]cnc1C(=O)Nc1ccc(Cl)cc1)c1ccccc1 | – | – | · | – | 60 | 45 | 62
COc1ccc([C@@H]2[C@@H]3C(=O)N(C(C)(C)C)C(=O)[C@@H]3[C@]3(Cc4ccccc4)C(=O)N(c4ccc(Br)cc4)C(=O)N23)cc1 | – | – | – | – | 63 | 71 | –
CCCCN(c1ccccc1)c1ncnc(N)c1[N+](=O)[O-] | – | – | – | – | 55 | 83 | 52
Cc1c(C(=O)Nc2ccncc2)sc2nc(-c3ccc(F)cc3)cn12 | – | – | – | – | 67.0 | – | ·
COc1ccc(-c2sc3ccc(OC)cc3c2C#Cc2cncn2C)cc1 | · | – | · | – | 53.6 | – | ·
COc1cc(Br)c(/C=C/c2ccc3cccc(O)c3n2)cc1OC | – | – | – | – | 73.6 | 51.6 | 47.0
CCN(CC)C(=O)[C@H]1C[C@H](CC(=O)NCCCn2ccnc2)C(=O)N2CCc3c([nH]c4cc(CCC(=O)N(C)C)ccc34)[C@]12C | · | · | · | · | – | · | ·
S=C(N/N=C/c1ccco1)NC1CC2CCC1C2 (stereo not given) | – | – | – | – | – | · | ·

Compound activity deposited in PubChem by several laboratories.
